# PubChem BioAssay (NCATS)
# Records with an inconclusive call do not appear. Entries that show only a call come without a potency. Unmarked numbers belong to inactive results. The source made the active and inactive calls. Calls come from the whole dose curve; as a rule, active = well fitted curve in the direction sought with a large enough effect; inconclusive = small, poorly fitted or top-dose-only effect, or another doubt; inactive = no such curve, though single readings can be large; an effect the other way counts as inactive or inconclusive. *1 amine or outer side, *2 acyl side, *3 side chain or, on linkers, in order; H or OH if unused. Where a SMILES comes first, the peptide text is derived from it. Bridges are numbered along the chain shown (N, C = ends). [ ]: non-standard residue; d: D form. The star is where a group is joined. ξ: configuration not given here. ξhTyr(3S-OH,4S-OH,3'-OSO3H) = NC(C(=O)O)[C@H](O)[C@@H](O)c1ccc(O)c(OS(=O)(=O)O)c1; Orn(4R-OH,5R-OH) = O=C([C@H](C[C@@H](O)[C@@H](O)N[*:3])N[*:1])[*:2]; X2 = CCCCCOc1ccc(-c2cc(-c3ccc(C(=O)*)cc3)no2)cc1; X3 = C[C@H]1CN([*:1])C(C(=O)[*:2])[C@H]1O; ξGln(3R-OH) = NC(=O)C[C@@H](O)C(N)C(=O)O; ξPro(4R-OH) = O=C(O)C1C[C@@H](O)CN1; ξThr(3R) = C[C@@H](O)C(N)C(=O)O; Hexanoyl = CCCCCC(=O)*
# Legend:
# [1] = Vero cells viability qHTS for Zika virus inhibitors (AID 1347167)
# Method in brief: (§1)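 Counter-screen for cytotoxicity of hits from NS2B-NS3 protease qHTS. Overnight-attached cells (2.5 x 10^5 cells/mL, DMEM/4% FBS) were dosed in titration, incubated 24 to 48 hours, then assayed by CellTiter Glo.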
# [2] = HepG2 cells viability qHTS for Zika virus inhibitors (AID 1347168)
# Method in brief: as §1
# [3] = Tertiary RLuc qRT-PCR qHTS assay for Zika virus inhibitors (AID 1347169); note: nearly all actives have a fitted effect of over 55% in size; note: potency is the fitted concentration of half-maximal effect; for activity change, negative = inhibition: top concentration of the series differs between compounds
# Method in brief: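 Vero, 1,000 cells/well, o/n 37 C; cpd pinned in DMSO; ZIKV-RLuc Cambodian, MOI 1-2, 48-72 h 37 C; live-cell RLuc substrate, lum read at 1-1.5 h.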
# [4] = OV-KATE Cancer Cell Toxicity qHTS against the NCATS CANVASS Library (AID 1347345)
# Method in brief: (§2)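 Quantitative HTS format: an 11-concentration series was applied to 1000 cells/well following a 4-hour attachment. Cultures ran 72 hours before ATP luminescence detection by CellTiter-Glo.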
# [5] = HPAF-II Cancer Cell Toxicity qHTS against the NCATS CANVASS Library (AID 1347346); note: series mostly up to about 38 µM; nearly all actives have a fitted effect of over 55% in size
# Method in brief: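 Cytotoxicity in HPAF-II pancreatic cancer cells: 72 h treatment across 11 concentrations, ATP-based CellTiter-Glo luminescence endpoint.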
# [6] = UWB1.289 Cancer Cell Toxicity qHTS against the NCATS CANVASS Library (AID 1347347); note: series mostly up to about 38 µM; nearly all actives have a fitted effect of over 60% in size
# Method in brief: as §2
# [7] = OV-SAHO Cancer Cell Toxicity qHTS against the NCATS CANVASS Library (AID 1347348); note: series mostly up to about 38 µM; nearly all actives have a fitted effect of over 55% in size
# Method in brief: as §2
# [8] = Panc-1005 Cancer Cell Toxicity qHTS against the NCATS CANVASS Library (AID 1347349); note: series mostly up to about 38 µM; nearly all actives have a fitted effect of over 60% in size
# Method in brief: as §2
# [9] = SW1088 Cancer Cell Toxicity qHTS against the NCATS CANVASS Library (AID 1347350); note: nearly all actives have a fitted effect of over 75% in size; note: potency is the fitted concentration of half-maximal effect
# Method in brief: as §2
# [10] = U-118MG Cancer Cell Toxicity qHTS against the NCATS CANVASS Library (AID 1347351); details: outcome: dose series up to 38.3 µM
# Method in brief: as §2
structure (smiles),measurement,setting,value
C/C(=C\CCC(C)CCO)C(=O)OC[C@H]1O[C@@H](O[C@@H]2OC=C(C(=O)O)[C@H]3CC[C@](C)(O)[C@@H]23)C(O)[C@@H](O)C1O (stereo partly drawn),outcome,[1],inactive
same,outcome,[2],inactive
O=C(O)CC1CCC(c2ccc(-c3ccc(Nc4ccc(C(F)(F)F)nc4)cn3)cc2)CC1 (stereo not drawn),outcome,[1],inactive
same,outcome,[2],inactive
same,Potency,[3],16.5 µM (active)
COc1cc(Nc2ccc([N+](=O)[O-])cc2C(=O)O)cc2ccccc12,outcome,[1],inactive
same,outcome,[2],inactive
CCc1nnc(NS(=O)(=O)c2ccc(NC(=S)NC(=O)/C=C/c3ccc(F)cc3)cc2)s1,outcome,[1],inactive
same,outcome,[2],inactive
same,Potency,[3],23.4 µM (active)
C/C=C/C=C/C=C/C(=O)O[C@@H]1[C@@H](OC)C2=C(C(=O)N(C(CCC(=O)O)C(=O)O)C2)[C@@]2(C)CCCC(C)(C)[C@H]12 (stereo partly drawn),outcome,[1],inactive
same,outcome,[2],inactive
same,Potency,[3],inactive
CC(=O)OC12CC(C)C(OC(=O)c3ccccc3)C1/C=C(/C)C(OC(=O)c1ccccc1)CC(=O)C(C)(C)/C=C/C(C)C2=O (stereo not drawn),outcome,[1],inactive
same,outcome,[2],inactive
same,Potency,[3],2.76 µM (active)
O=C(Nc1ccccc1)Nc1ccc(-c2ccc(C(=O)C3CCCC3C(=O)O)cc2)cc1 (stereo not drawn),outcome,[1],inactive
same,outcome,[2],inactive
same,Potency,[3],inactive
"CCCCCOc1ccc(-c2cc(-c3ccc(C(=O)N[C@H]4C[C@@H](O)[C@@H](O)NC(=O)C5[C@@H](O)[C@@H](C)CN5C(=O)C([C@H](O)CC(N)=O)NC(=O)C([C@H](O)[C@@H](O)c5ccc(O)c(OS(=O)(=O)O)c5)NC(=O)C5C[C@@H](O)CN5C(=O)C([C@@H](C)O)NC4=O)cc3)no2)cc1 (stereo partly drawn) (X2-[Orn(4R-OH,5R-OH)][ξThr(3R)][ξPro(4R-OH)][ξhTyr(3S-OH,4S-OH,3'-OSO3H)][ξGln(3R-OH)][X3]; lactam 1-C)",outcome,[1],inactive
same,outcome,[2],inactive
COc1cc(Nc2nc3ccccc3nc2NS(=O)(=O)c2cccc(NC(=O)c3ccc(C)c(OC)c3)c2)cc(OC)c1,outcome,[1],inactive
same,outcome,[2],inactive
COc1cccc(CNc2ccc(S(=O)(=O)Nc3nc4ccccc4s3)cc2)c1O,outcome,[1],inactive
same,outcome,[2],inactive
same,Potency,[3],0.186 µM (active)
Cc1ccc2[nH]c(=O)c(C3=NN(C(=O)CCC(=O)O)C(c4ccc(Br)cc4)C3)c(-c3ccccc3)c2c1 (stereo not drawn),outcome,[1],inactive
same,outcome,[2],inactive
COc1cc2c(c(O)c1OC/C=C(\C)CC/C=C(/C)CCC=C(C)C)CN(C(CCC(=O)O)C(=O)O)C2=O (stereo not drawn),outcome,[1],inactive
same,outcome,[2],inactive
CCOc1ccc(-c2cc(NC(=O)c3c(F)cccc3F)c(C(=O)O)s2)cc1,outcome,[1],inactive
same,outcome,[2],inactive
C=C1CCC2C(C)(C)CCC[C@]2(C)[C@H]1CC/C(C)=C/C(=O)O (stereo partly drawn),outcome,[1],inactive
same,outcome,[2],inactive
same,Potency,[3],inactive
CC1(C)CC=C(c2cnc3ccccc3c2)c2cc(C(=O)Nc3ccc(C(=O)O)cc3)ccc21,outcome,[1],inactive
same,outcome,[2],inactive
same,Potency,[3],inactive
COc1cc(C)c(C(=O)OC2C(C)OC(OC3CCC(C)C4C3C=C(C)C3/C(C)=C\CC/C(C)=C/C5(C)C=C(C(=O)O)C(C)CC56OC(=O)/C(=C(\O)C34C)C6=O)C(O)C2O)c(OC)c1 (stereo not drawn),outcome,[1],inactive
same,outcome,[2],inactive
COc1cnc(-c2ccc(Cn3c(CC(C)(C)C(=O)O)c(SC(C)(C)C)c4cc(OC[C@@H]5Cc6ccccc6N5C(C)=O)ccc43)cc2)nc1,outcome,[1],inactive
same,outcome,[2],inactive
COc1cc(/C=C/c2ccccc2)c(C(=O)O)c(O)c1CC=C(C)C,outcome,[1],inactive
same,outcome,[2],inactive
CC1C(O)C(O)C2C(C(=O)OCCc3ccc(O)cc3)=COC(O[C@@H]3O[C@H](CO)[C@@H](O)[C@H](O)[C@H]3O)C12 (stereo partly drawn),outcome,[1],inactive
same,outcome,[2],inactive
same,Potency,[3],inactive
CC(C)CC(c1c(O)c(C=O)c(O)c(C=O)c1O)C1CCC(C)(O)C2CC(C(C)(C)O)CCC12C (stereo not drawn),outcome,[1],inactive
same,outcome,[2],inactive
same,Potency,[3],inactive
Cc1ccccc1NC(=O)Nc1ccc(CN2C(=O)N([C@@H](CC(C)C)C(=O)N[C@@H](CC(=O)O)c3ccccc3)C(=O)C2(C)C)cc1,outcome,[1],inactive
same,outcome,[2],inactive
same,Potency,[3],inactive
Cc1cc(C)c2nc(-c3ccccn3)cc(C(=O)Nc3ccc(S(=O)(=O)Nc4onc(C)c4C)cc3)c2c1,outcome,[1],inactive
same,outcome,[2],inactive
C=CC1(C)C=C2CC[C@H]3[C@@](C)(C(=O)O)CCC[C@]3(C)C2CC1 (stereo partly drawn),outcome,[1],inactive
same,outcome,[2],inactive
COc1cccc(OC)c1-c1cc(C(=O)N[C@@H](CC(C)C)C(=O)O)nn1-c1ccnc2cc(Cl)ccc12,outcome,[1],inactive
same,outcome,[2],inactive
same,Potency,[3],inactive
O=C(O)CC/C=C\C[C@H]1CO[C@@H](c2ccccc2Cl)O[C@H]1c1ccccc1O,Potency,[3],inactive
CCC(C)/C=C(C)/C=C/C1=CC2=CC(=O)C(C)(O)C(OC(C)=O)C2CO1 (stereo not drawn),Potency,[3],inactive
C/C(=C\CC/C(C)=C/CC[C@]1(C)CCc2cc(O)cc(C)c2O1)CC/C=C(\C)C(=O)O,outcome,[1],inactive
same,outcome,[2],inactive
same,Potency,[3],inactive
same,outcome,[4],inactive
same,outcome,[5],inactive
same,outcome,[6],inactive
same,outcome,[7],inactive
same,outcome,[8],inactive
same,Potency,[9],18.8 µM (active)
same,outcome,[10],inactive
C=C1C2CCC3CC2(CC(O)C2(O)C1CC(OC1OC(CO)C(O)C(O)C1O)C2(C)C)CC3(C)O (stereo not drawn),outcome,[1],inactive
same,outcome,[2],inactive
same,Potency,[3],inactive
O=C1NC(=O)/C(=C/c2cccc(C(F)(F)F)c2)S1,outcome,[2],inactive
same,Potency,[3],18.6 µM (active)
O=C(/C=C/c1ccccc1)OC[C@H]1O[C@@H](OC(=O)c2cc(O)c(O)c(O)c2)[C@H](O)[C@@H](O)[C@@H]1O,Potency,[3],inactive
CC1=C2CC3C(CCC3(C)O)C(C)(O)CC2OC1=O (stereo not drawn),Potency,[3],inactive
COc1cc2c(c(OC)c1O)C(c1ccc(O)cc1)C1C(=O)OC3C(COC(=O)C1=C2)OC(CO)(OC1OC(COC(=O)/C=C/c2ccc(OC4OC(C)C(O)C(O)C4O)cc2)C(O)C(O)C1O)C3O (stereo not drawn),Potency,[3],inactive
Cc1ccc([C@@H]2CC=C(C(=O)O)[C@H](c3ccc(C(C)(C)C)cc3)N2S(=O)(=O)c2ccc(C)cc2)cc1,outcome,[1],inactive
same,outcome,[2],inactive
same,Potency,[3],18.6 µM (active)
COc1ccc(C2C(C(=O)O)C(C(=O)O)C2c2ccc(OC)cc2O[C@@H]2O[C@H](CO)[C@@H](O)[C@H](O)[C@H]2O)c(O[C@@H]2O[C@H](CO)[C@@H](O)[C@H](O)[C@H]2O)c1 (stereo partly drawn),Potency,[3],inactive
CO[C@H]1c2cc(C(C)C)c(O)c(O)c2[C@@]23CCCC(C)(C)C2[C@@H]1OC3=O (stereo partly drawn),Potency,[3],inactive
C=C1C2CCC3C(CCC4[C@@]3(C)CCC[C@@]4(C)C(=O)O)(C2)[C@@H]1OC(=O)/C(C)=C\C (stereo partly drawn),outcome,[1],inactive
same,outcome,[2],inactive
same,Potency,[3],inactive
CC(=O)O[C@H]1C[C@@]2(C)[C@@H](CC[C@H]3[C@@]4(C)C=CC(=O)[C@@H](C)[C@@H]4[C@H](OC(C)=O)C(=O)[C@@]32C)/C1=C(\CCC=C(C)C)C(=O)O,outcome,[4],inactive
same,outcome,[6],inactive
same,outcome,[7],inactive
same,outcome,[8],inactive
same,outcome,[10],inactive
CCCCCC(=O)N1CCC[C@H]1C(=O)N[C@@H](Cc1ccc(O)cc1)C(=O)OC (Hexanoyl-Pro-Tyr-OMe),Potency,[3],inactive
COc1cc(CCCO)ccc1O[C@@H]1O[C@H](CO)[C@@H](O)[C@H](O)[C@H]1O,Potency,[3],inactive
CSCC[C@H](NC(=O)[C@H](CO)NC(=O)[C@H](CCC(=O)O)NC(C)=O)C(=O)N[C@H](C=O)CC(=O)O (Ac-ESMD-aldehyde),"activity change, negative = inhibition",[3],-0.374% [at 5.25 µM]
CC(C)c1ccc2c(c1)CCC1[C@](C)(C(=O)O)CCC[C@]21C (stereo partly drawn),outcome,[4],inactive
same,outcome,[5],inactive
same,outcome,[6],inactive
same,outcome,[7],inactive
same,outcome,[8],inactive
same,Potency,[9],inactive
same,outcome,[10],inactive
CC1(C)[C@H]2C[C@H](C/C=C\CCCC(=O)O)[C@@H](NC(=O)c3csc4ccc(O)cc34)[C@@H]1C2,Potency,[3],inactive
O=C(O)C1(c2ccc(-c3ccc(Cl)c(Cl)c3)c(F)c2)CC1,outcome,[1],inactive
same,outcome,[2],inactive
same,Potency,[3],inactive
CC1(C)CC[C@]2(C(=O)O)CC[C@]3(C)C(=CCC4[C@@]5(C)CC[C@H](O[C@@H]6O[C@H](C(=O)O)[C@@H](O)[C@H](O)[C@H]6O)C(C)(C)C5CC[C@]43C)C2C1 (stereo partly drawn),Potency,[3],9.79 µM (active)
CC(C)=CCC[C@@](C)(O)[C@H]1CC[C@]2(C)[C@@H]1[C@H](O)CC1[C@@]3(C)CC[C@H](O[C@@H]4O[C@H](CO)[C@@H](O)[C@H](O)[C@H]4O[C@@H]4O[C@H](CO)[C@@H](O)[C@H](O)[C@H]4O)C(C)(C)[C@@H]3CC[C@]12C (stereo partly drawn),Potency,[3],inactive
O=C(/C=C/C=C/c1ccc2c(c1)OCO2)N1CCCCC1,outcome,[4],inactive
same,outcome,[7],inactive
same,Potency,[9],inactive
same,outcome,[10],inactive
